# In the supplement of paper PMC11732987, “Enantioselective OTUD7B fragment discovery through chemoproteomics screening and high-throughput optimisation” (Communications Chemistry, 2025):
# A number with no mark means an inactive call.
# Experiments:
# Experiment in all cases: log2 ratio of Biotin-Ahx-Ub-VS probe labelling (fragment/DMSO); higher = less target engagement (more negative = stronger competition), active = hit call of the paper (q ≤ 0.05, log2 ratio ≤ -1)
# Details in all cases: compound concentration: 200 uM; treatment time: 3 h
# OTUD6B = biological target: T1, OTUD6B (UniProt Q8N6M0)
# T1 sequence (whole entry): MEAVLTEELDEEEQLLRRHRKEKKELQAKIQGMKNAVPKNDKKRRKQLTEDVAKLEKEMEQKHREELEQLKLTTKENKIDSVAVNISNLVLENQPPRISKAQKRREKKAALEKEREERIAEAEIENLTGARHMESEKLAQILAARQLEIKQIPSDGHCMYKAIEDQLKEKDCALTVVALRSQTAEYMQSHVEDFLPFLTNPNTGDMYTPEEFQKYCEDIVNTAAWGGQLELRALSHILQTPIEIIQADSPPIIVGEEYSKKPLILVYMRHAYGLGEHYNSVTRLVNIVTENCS
# Method in brief: (§1)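 Labelling with Biotin-Ahx-Ub-VS (0.5 µM final, 1 h) followed a 3 h triplicate treatment of HEK293T lysate (495 µg per sample, Tris/CHAPS/IGEPAL buffer with protease inhibitors) with fragment at 200 µM or vehicle. Labelled DUBs were NeutrAvidin-enriched, digested with LysC and trypsin, and run by diaPASEF LC-MS/MS. The values, average log2 fragment/vehicle ratios by unpaired t-test, come from global-median-normalised Spectronaut label-free quantities. Proteins with ≥2 unique peptides were used.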
# OTUD7B = biological target: T2, OTUD7B (UniProt Q6GQQ9)
# T2 sequence (whole entry): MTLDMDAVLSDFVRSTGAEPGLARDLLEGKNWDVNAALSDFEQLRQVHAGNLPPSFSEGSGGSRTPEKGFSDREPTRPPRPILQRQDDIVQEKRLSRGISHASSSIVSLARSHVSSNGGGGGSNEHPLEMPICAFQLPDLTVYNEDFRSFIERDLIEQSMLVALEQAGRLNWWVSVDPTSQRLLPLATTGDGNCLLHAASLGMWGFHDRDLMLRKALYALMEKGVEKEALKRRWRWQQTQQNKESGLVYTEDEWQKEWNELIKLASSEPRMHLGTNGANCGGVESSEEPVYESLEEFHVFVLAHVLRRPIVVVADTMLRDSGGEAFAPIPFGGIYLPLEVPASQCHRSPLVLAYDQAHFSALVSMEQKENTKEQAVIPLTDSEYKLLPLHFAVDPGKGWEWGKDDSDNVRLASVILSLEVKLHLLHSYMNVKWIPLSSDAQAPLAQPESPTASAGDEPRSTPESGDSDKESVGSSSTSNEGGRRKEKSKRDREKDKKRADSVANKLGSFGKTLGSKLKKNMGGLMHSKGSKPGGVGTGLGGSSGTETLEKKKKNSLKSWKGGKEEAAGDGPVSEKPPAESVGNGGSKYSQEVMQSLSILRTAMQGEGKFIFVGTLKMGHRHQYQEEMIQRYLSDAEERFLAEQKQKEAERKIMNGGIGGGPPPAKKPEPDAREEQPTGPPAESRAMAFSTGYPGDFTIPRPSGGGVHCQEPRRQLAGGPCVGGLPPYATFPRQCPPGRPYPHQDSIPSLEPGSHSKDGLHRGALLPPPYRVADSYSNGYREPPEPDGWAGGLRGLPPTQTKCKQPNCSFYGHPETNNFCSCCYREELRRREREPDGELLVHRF
# Method in brief: as §1
# PRPF8 = PRPF8 (UniProt Q6P2Q9)
# Method in brief: as §1
# PSMD7 = biological target: T3, PSMD7 (UniProt P51665)
# T3 sequence (whole entry): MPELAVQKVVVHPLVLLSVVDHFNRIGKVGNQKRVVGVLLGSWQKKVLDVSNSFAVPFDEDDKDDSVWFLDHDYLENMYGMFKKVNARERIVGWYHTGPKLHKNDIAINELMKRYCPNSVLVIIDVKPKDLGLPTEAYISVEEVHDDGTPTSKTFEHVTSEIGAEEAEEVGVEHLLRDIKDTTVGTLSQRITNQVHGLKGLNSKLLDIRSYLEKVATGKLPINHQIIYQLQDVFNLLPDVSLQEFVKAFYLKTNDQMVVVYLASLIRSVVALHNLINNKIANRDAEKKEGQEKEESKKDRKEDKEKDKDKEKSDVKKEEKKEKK
# Method in brief: as §1
# UCHL1 = UCHL1 (UniProt P09936)
# Sequence of UCHL1 (P09936 whole entry, looked up): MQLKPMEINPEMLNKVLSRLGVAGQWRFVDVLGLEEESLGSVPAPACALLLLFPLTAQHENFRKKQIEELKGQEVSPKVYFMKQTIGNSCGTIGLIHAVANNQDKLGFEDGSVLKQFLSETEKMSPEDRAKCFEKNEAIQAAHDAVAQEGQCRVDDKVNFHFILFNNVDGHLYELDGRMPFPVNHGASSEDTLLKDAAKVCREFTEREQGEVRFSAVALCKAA
# Method in brief: as §1
# UCHL3 = biological target: T4, UCHL3 (UniProt P15374)
# T4 sequence (whole entry): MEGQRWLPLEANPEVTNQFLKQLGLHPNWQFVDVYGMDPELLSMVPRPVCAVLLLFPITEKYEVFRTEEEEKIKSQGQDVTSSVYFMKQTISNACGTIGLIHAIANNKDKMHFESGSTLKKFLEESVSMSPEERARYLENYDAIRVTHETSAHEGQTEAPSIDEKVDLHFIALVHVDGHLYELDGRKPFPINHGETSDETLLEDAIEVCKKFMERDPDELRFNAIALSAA
# Method in brief: as §1
# UCHL5 = biological target: T5, UCHL5 (UniProt Q9Y5K5)
# T5 sequence (whole entry): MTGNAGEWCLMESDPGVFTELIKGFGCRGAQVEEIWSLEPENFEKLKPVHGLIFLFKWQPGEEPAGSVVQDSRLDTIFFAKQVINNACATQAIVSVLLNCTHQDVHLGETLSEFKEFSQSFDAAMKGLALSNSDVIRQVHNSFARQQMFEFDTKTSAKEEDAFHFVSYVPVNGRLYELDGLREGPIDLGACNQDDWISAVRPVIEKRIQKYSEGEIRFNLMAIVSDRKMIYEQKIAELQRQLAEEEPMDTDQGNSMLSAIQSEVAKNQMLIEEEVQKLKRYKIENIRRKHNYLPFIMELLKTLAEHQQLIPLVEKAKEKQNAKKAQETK
# Method in brief: as §1
# USP10 = USP10 (UniProt Q14694)
# Sequence of USP10 (Q14694 whole entry): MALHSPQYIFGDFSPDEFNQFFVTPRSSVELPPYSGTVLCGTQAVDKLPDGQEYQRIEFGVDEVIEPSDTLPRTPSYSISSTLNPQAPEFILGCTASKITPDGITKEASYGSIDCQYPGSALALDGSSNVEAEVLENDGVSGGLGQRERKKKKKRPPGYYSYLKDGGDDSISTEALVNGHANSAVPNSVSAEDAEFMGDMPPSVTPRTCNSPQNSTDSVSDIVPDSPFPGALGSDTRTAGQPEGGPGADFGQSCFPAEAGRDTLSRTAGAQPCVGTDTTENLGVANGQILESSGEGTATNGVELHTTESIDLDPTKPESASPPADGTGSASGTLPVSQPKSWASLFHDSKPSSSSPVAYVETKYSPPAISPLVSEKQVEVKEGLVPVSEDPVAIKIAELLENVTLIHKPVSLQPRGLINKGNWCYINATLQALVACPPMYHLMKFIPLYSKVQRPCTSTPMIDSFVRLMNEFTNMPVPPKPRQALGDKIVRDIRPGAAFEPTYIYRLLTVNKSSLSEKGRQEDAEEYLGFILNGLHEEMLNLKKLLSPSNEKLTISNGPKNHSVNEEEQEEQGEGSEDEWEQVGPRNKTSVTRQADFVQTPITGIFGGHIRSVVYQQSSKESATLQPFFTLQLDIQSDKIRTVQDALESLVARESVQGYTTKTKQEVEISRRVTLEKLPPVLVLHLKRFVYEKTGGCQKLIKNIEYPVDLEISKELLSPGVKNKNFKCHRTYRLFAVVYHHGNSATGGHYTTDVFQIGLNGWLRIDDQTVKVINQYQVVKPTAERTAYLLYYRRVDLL
# Method in brief: as §1
# USP15 = biological target: T6, USP15 (UniProt Q9Y4E8)
# T6 sequence (whole entry): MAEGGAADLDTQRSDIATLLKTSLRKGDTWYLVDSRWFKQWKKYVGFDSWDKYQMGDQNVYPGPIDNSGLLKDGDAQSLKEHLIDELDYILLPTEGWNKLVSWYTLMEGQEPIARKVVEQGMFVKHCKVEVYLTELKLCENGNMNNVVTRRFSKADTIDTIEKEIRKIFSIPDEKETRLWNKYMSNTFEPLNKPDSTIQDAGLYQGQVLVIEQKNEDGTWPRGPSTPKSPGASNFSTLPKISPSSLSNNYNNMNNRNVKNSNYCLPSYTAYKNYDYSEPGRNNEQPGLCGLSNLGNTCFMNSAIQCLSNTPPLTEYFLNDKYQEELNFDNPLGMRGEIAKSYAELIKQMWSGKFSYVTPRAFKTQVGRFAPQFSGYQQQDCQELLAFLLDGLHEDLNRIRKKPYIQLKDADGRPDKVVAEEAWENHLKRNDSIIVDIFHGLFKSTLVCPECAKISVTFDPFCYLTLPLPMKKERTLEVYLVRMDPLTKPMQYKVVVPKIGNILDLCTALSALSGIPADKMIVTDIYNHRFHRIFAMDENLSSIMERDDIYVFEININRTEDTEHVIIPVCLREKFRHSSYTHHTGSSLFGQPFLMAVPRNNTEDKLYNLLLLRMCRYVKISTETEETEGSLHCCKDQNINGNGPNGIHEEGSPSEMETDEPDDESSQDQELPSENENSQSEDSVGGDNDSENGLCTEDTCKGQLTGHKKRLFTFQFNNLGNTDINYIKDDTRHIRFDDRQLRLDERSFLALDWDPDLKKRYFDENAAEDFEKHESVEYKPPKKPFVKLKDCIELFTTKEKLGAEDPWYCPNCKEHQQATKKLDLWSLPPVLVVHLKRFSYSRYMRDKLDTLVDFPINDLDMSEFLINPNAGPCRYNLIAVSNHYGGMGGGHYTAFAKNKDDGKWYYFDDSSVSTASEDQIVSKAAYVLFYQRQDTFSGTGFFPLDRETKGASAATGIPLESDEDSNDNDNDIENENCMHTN
# Method in brief: as §1
# USP16 = USP16 (UniProt Q9Y5T5)
# Sequence of USP16 (Q9Y5T5 whole entry, looked up): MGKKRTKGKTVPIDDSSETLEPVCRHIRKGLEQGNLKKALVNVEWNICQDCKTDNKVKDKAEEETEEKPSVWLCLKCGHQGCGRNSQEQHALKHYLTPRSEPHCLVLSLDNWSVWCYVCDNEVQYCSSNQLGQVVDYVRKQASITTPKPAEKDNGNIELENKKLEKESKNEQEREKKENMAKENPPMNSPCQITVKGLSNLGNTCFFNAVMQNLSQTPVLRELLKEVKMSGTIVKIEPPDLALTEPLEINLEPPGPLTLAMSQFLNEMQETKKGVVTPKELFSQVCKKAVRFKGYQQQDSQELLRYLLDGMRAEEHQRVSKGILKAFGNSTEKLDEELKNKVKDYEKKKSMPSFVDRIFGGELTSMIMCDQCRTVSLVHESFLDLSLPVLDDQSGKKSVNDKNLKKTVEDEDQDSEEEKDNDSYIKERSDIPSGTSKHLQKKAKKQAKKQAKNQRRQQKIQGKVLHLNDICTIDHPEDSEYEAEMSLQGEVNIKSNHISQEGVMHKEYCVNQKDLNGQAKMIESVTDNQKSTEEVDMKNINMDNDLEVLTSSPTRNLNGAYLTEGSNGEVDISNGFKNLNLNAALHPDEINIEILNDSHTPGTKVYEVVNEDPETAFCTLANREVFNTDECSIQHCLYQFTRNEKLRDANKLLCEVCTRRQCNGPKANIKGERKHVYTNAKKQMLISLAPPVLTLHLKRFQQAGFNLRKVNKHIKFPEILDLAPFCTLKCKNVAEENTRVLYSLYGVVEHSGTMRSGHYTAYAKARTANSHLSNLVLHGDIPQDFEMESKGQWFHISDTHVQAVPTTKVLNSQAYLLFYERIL
# Method in brief: as §1
smiles,measurement,setting,value
COc1ccccc1C(C)NC(=O)CCl (stereo not given),log2 ratio of Biotin-Ahx-Ub-VS probe labelling,OTUD6B,-0.401
same,log2 ratio of Biotin-Ahx-Ub-VS probe labelling,OTUD7B,-0.997
same,log2 ratio of Biotin-Ahx-Ub-VS probe labelling,PRPF8,-0.14
same,log2 ratio of Biotin-Ahx-Ub-VS probe labelling,PSMD7,-0.451
same,log2 ratio of Biotin-Ahx-Ub-VS probe labelling,UCHL1,-1.47 (active)
same,log2 ratio of Biotin-Ahx-Ub-VS probe labelling,UCHL3,-1.18 (active)
same,log2 ratio of Biotin-Ahx-Ub-VS probe labelling,UCHL5,-0.318
same,log2 ratio of Biotin-Ahx-Ub-VS probe labelling,USP10,-0.0811
same,log2 ratio of Biotin-Ahx-Ub-VS probe labelling,USP15,-0.251
same,log2 ratio of Biotin-Ahx-Ub-VS probe labelling,USP16,-0.386
